Screens from PubChem BioAssay.
Compounds with a hit are over-represented: about 19% of the library has one in this group of screens.
DT40 TDP1 no CPT = qHTS for Inhibitors of human tyrosyl-DNA phosphodiesterase 1 (TDP1): qHTS in cells in absence of CPT; Potency, µM (doses to about 46.2 µM), actives largely listed as inhibitors; hit rate 15% among 420,000; DT40 Tdp1-/- hTDP1 cells, no CPT, ATP luminescence, 48 h; also: nearly all actives have a fitted effect of over 55% in size
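Stably hTDP1-transfected Tdp1-null chicken DT40 cells were treated with library compounds minus camptothecin and grown for at least 48 hr at 37 °C, after which cellular ATP was quantified by luminescence.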
HT1080NT lethal = qHTS for induction of synthetic lethality in tumor cells producing 2HG: qHTS for the HT-1080-NT fibrosarcoma cell line. HT-1080-NT fibrosarcoma viability, CellTiter-Glo ATP luminescence, 48 h. Potency, µM (top dose mostly 46.1 µM), most hits filed as cytotoxic. hit rate 1.6% among 360,000. AID 686970, 2013;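 also: NT is the 2HG producing partner of a matched IDH1 knockdown line; nearly all actives have a fitted effect of over 55% in size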
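A 48-hour cytotoxicity screen used HT-1080-NT cells plated 2 hours before compound delivery. ATP-based CellTiter-Glo luminescence measured viability, normalized to DMSO and no-cell controls.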
ELG1 DNA repair = qHTS screen for small molecules that inhibit ELG1-dependent DNA repair in human embryonic kidney (HEK293T) cells expressing luciferase-tagged ELG1 | HEK293T ELG1-luciferase reporter, luminescence, 16 h; DNA damage induced by 5-fluorouridine | Potency, µM (top dose mostly 46.1 µM), hits mostly inhibitors | hit rate 2.3% among 330,000 | AID 504467, 2011; also: nearly all actives have a fitted effect of over 55% in size
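DMSO vehicle served as the neutral condition. Each well held 2,000 cells given 5-fluorouridine plus compound; after 16 hr at 37 °C/5% CO2, ONE-Glo was added and luciferase measured 30 min later.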
IL-1B inflam inh = qHTS for Inhibitors of Inflammasome Signaling: IL-1-beta AlphaLISA Primary Screen | activity change, % at 57.5 µM | AID 743279, 2014 | THP-1 LPS/ATP IL-1B secretion, AlphaLISA, 16 h; active compounds read low | hit rate 4.7% among 360,000; in the data active = activity change below about -50%; inconclusive = mostly about -30% to -49%
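THP-1 cells pretreated 1 hr with compounds (up to 57.5 uM final), then stimulated with LPS (250 ng/mL final) plus ATP (1.25 mM final); secreted IL-1B measured by AlphaLISA after 16 hr, decreased signal indicating inhibition.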
TDP1 cell CPT = qHTS for Inhibitors of human tyrosyl-DNA phosphodiesterase 1 (TDP1): qHTS in cells in presence of CPT | chicken DT40 Tdp1-/-;hTDP1 cells + 20 nM CPT, ATP luminescence, 48 h | Potency, µM (series often up to 46.2 µM), most hits filed as inhibitors | hit rate 12% among 420,000 | AID 686979, 2013; also: nearly all actives have a fitted effect of over 55% in size
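Cell growth measured by CellTiter-Glo luminescence after a minimum 48 h, 37 C compound exposure with 20 nM CPT in Tdp1-knockout DT40 cells stably expressing hTDP1, seeded 400/well; qHTS titration format.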
HT1080 IDH1KD tx = qHTS for induction of synthetic lethality in tumor cells producing 2HG: qHTS for the HT-1080-IDH1KD cell line. HT-1080 IDH1 knockdown viability, ATP luminescence, 48 h. Potency, µM (top dose mostly 46.1 µM), usual class: cytotoxic. hit rate 2% among 360,000
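In this qHTS, HT-1080 cells depleted of IDH1 are exposed for 48 h at 37 °C to compound titrations. Toxicity is scored from CellTiter-Glo luminescence, with DMSO as full viability and medium alone as none.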
Each line names hits and unclear results; the compound was inactive in the other large screens. Unless noted, calls follow the shape of the dose curve; as a rule, active = well fitted curve in the direction sought with a large enough effect; inconclusive = small, poorly fitted or top-dose-only effect, or another doubt; inactive = no such curve, though single readings can be large; an effect the other way counts as inactive or inconclusive.

COC(=O)C1=C(C)NC(C)=C(C(=O)OCCCN2CCC(c3ccccc3)(c3ccccc3)CC2)[C@H]1c1cccc([N+](=O)[O-])c1	DT40 TDP1 no CPT 11.9µM, TDP1 cell CPT 11.9µM (no result: HT1080NT lethal, ELG1 DNA repair, IL-1B inflam inh, HT1080 IDH1KD tx)
O=C(NCCc1ccc(Cl)cc1)c1ccc(Br)s1	ELG1 DNA repair inconclusive
CCc1cccc(NC(=O)Nc2csc3c2CCCC3)c1	DT40 TDP1 no CPT 23µM, TDP1 cell CPT 21µM (no result: HT1080NT lethal, ELG1 DNA repair, IL-1B inflam inh, HT1080 IDH1KD tx)
Cc1ccc2c(c1)c1ncnc(N3CCN(c4ccccc4)CC3)c1n2C	DT40 TDP1 no CPT inconclusive, TDP1 cell CPT 20.6µM
COc1ccccc1N1CCN(c2ncnc3c2cnn3-c2ccc(C)cc2)CC1	none (no result: HT1080NT lethal, ELG1 DNA repair, IL-1B inflam inh, HT1080 IDH1KD tx)
CCOC(=O)c1c(NC(=O)c2nc(SC(C)C)ncc2Cl)sc2c1CCCC2	none (no result: HT1080NT lethal, ELG1 DNA repair, IL-1B inflam inh, HT1080 IDH1KD tx)
COc1ccc(Nc2nc3c(S(=O)(=O)c4ccc(C)cc4)nnn3c3ccsc23)cc1Cl	none (no result: HT1080NT lethal, ELG1 DNA repair, IL-1B inflam inh, HT1080 IDH1KD tx)
CCOc1ccc(NC(=O)c2cnn3c2NC(C)=C(C(=O)Nc2ccc(Cl)cc2)C3c2ccc(OC)c(OC)c2)cc1 (centres undefined)	DT40 TDP1 no CPT 10µM, TDP1 cell CPT 23µM (no result: HT1080NT lethal, ELG1 DNA repair, IL-1B inflam inh, HT1080 IDH1KD tx)
CCCCN=C1NN=C(c2ccc3c(c2)OCCO3)CS1	ELG1 DNA repair inconclusive, IL-1B inflam inh -63
Cc1ccc(CNC(=O)c2ccc3c(c2)CCN3S(=O)(=O)c2ccc(Br)cc2)cc1	none (no result: HT1080NT lethal, ELG1 DNA repair, IL-1B inflam inh, HT1080 IDH1KD tx)
CN(C)c1ccc(N=Cc2cccc3ccccc23)cc1	DT40 TDP1 no CPT 3.98µM, TDP1 cell CPT 4.47µM (no result: HT1080NT lethal, ELG1 DNA repair, IL-1B inflam inh, HT1080 IDH1KD tx)
COc1ccc(C(=O)/C=C/c2ccc(N(C)C)cc2)c(OC)c1	DT40 TDP1 no CPT 10µM, HT1080NT lethal inconclusive, IL-1B inflam inh -100, TDP1 cell CPT 7.3µM, HT1080 IDH1KD tx inconclusive
Cc1ccc(C)c(N2CCN(c3cc(C)nc4c(-c5ccc(Cl)cc5)c(C)nn34)CC2)c1	none (no result: HT1080NT lethal, ELG1 DNA repair, IL-1B inflam inh, HT1080 IDH1KD tx)
CCC1=C(OC(=O)N(CC)CC)N2C(=O)OC(=NCC(=O)OC)[C@]2(Cc2ccccc2)[C@H]2C1=CC[C@H]1C(=O)N(C)C(=O)[C@H]12	none
CC(C)Oc1ccc(/C=N/NC(N)=S)cc1	DT40 TDP1 no CPT inconclusive, HT1080NT lethal inconclusive, ELG1 DNA repair inconclusive, HT1080 IDH1KD tx 15µM
COCCNC(=S)N/N=C(\C)c1ccc(Cl)c(Cl)c1	DT40 TDP1 no CPT 21µM, TDP1 cell CPT 23µM
COc1ccc(NC(=O)COC(=O)CNC(=O)C2CCCCC2)cc1OC	none
CCOC(=O)C1(CCc2ccccc2)CCN(Cc2ccc(O)cc2)CC1	DT40 TDP1 no CPT 20.6µM, TDP1 cell CPT 16.4µM
O=C(O)c1ccc(-c2nc3ccccc3s2)o1	ELG1 DNA repair inconclusive
c1ccc(Cn2cc(CSc3ccccc3)nn2)cc1	ELG1 DNA repair inconclusive
CCc1cc2c3c(c1)C(C)CC(C)(C)N3C(=O)/C2=C1\SC(=O)NC1=O (centres undefined)	DT40 TDP1 no CPT inconclusive, HT1080 IDH1KD tx inconclusive (no result: IL-1B inflam inh)
NC(=S)N/N=C/c1ccc(C(F)(F)F)cc1	DT40 TDP1 no CPT 16µM, HT1080NT lethal inconclusive, TDP1 cell CPT 21µM, HT1080 IDH1KD tx 21µM
O=c1[nH]c(SCc2nc3c(cnn3-c3ccccc3)c(=O)[nH]2)nc2ccccc12	DT40 TDP1 no CPT 21µM, ELG1 DNA repair inconclusive, TDP1 cell CPT inconclusive, HT1080 IDH1KD tx inconclusive
COc1cc(C2C3=C(COC3=O)OC(C)(C)Oc3cc4c(cc32)OCO4)cc(OC)c1OC (centres undefined)	DT40 TDP1 no CPT 0.73µM, HT1080NT lethal inconclusive, TDP1 cell CPT 1µM, HT1080 IDH1KD tx inconclusive (no result: ELG1 DNA repair)
O=C(c1ccc2nc(N3CCOCC3)sc2c1)N1CCCC1	ELG1 DNA repair inconclusive
Cc1ccc(-c2csc(NCCn3c(-c4ccncc4)nc4ccccc43)n2)cc1	DT40 TDP1 no CPT 23µM, ELG1 DNA repair inconclusive, TDP1 cell CPT inconclusive
CCOc1ccc(C(=O)CC(C(=O)O)N2CCN(Cc3ccccc3)CC2)cc1 (centres undefined)	DT40 TDP1 no CPT 3.7µM, TDP1 cell CPT 21µM
CCOC(=O)c1c(NC(=O)Cn2cnc3scc(-c4ccc(C)cc4)c3c2=O)sc(C)c1C	none
Cc1ccc2[nH]c(=O)c(CN(CC3CCCO3)C(=O)c3ccncc3)cc2c1 (centres undefined)	none
O=C(CSc1nc2c([nH]c3ccccc32)c(=O)n1-c1ccccc1)N1CCCC1	none (no result: HT1080NT lethal, ELG1 DNA repair, IL-1B inflam inh, HT1080 IDH1KD tx)
Cn1cc(CN2CCC(n3nccc3NC(=O)c3ccccc3Cl)CC2)cn1	none
Cc1nc([N+](=O)[O-])c(Br)n1Cc1ccc(Cl)c(Cl)c1	DT40 TDP1 no CPT 2.6µM, HT1080NT lethal inconclusive, ELG1 DNA repair inconclusive, IL-1B inflam inh -60, TDP1 cell CPT 5.2µM, HT1080 IDH1KD tx inconclusive
